Bioassay records (PubChem BioAssay)
NOD2 RIPK2 PPI – NOD2-RIPK2 binding disruptors in cells, primary screen, fluorescence, CHO cells, BLA complementation; Receptor-interacting serine/threonine-protein kinase 2 (Homo sapiens), O43353; CCF4 ratio; inhibition, % at 4.98 µM; hit rate 0.38% among 360,000; AID 624267, 2012; in the data active means inhibition above about 21%
Target sequence (O43353 whole entry, looked up): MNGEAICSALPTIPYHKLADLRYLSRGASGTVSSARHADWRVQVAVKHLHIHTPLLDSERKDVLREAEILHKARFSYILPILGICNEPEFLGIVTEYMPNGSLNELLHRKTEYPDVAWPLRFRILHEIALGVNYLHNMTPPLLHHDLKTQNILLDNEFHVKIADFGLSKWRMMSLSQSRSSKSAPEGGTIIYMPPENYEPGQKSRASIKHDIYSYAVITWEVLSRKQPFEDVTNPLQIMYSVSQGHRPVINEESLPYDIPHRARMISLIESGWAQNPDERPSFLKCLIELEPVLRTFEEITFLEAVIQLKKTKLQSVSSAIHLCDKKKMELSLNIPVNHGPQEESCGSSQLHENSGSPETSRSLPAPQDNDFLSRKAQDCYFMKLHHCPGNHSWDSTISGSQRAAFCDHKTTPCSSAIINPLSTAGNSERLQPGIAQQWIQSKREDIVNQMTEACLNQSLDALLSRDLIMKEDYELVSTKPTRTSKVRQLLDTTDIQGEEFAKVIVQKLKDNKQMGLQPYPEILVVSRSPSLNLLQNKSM
TLR9-MyD88 block – inhibitors of TLR9-MyD88 association in cells, primary screen, cell-based, CHO, BLA complementation, fluorescence. Toll-like receptor 9 (Homo sapiens) + Myeloid differentiation primary response protein …. CCF4 FRET ratio. inhibition, % at 4.98 µM. hit rate 0.21% among 340,000;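 active means inhibition above the mean over all tested compounds plus 3 SD, cut at about 21% in these data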
PRMT1 inh – PRMT1 methyltransferase inhibitors, primary screen, biochemical, fluorescence polarization. Protein arginine N-methyltransferase 1 (Homo sapiens), Q99873. recombinant PRMT1, activity-based probe fluorescence polarization. inhibition, % at 2.79 µM. hit rate 1.3% among 370,000;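 active means inhibition above about 21% made by adding two undisclosed values, limit read from the data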
rCAG binder – binders of r(CAG) RNA repeats, primary screen, biochemical, fluorescence | r(CAG) RNA repeat, TO-PRO-1 dye displacement fluorescence | inhibition, % at 3 µM | hit rate 1.3% among 370,000 | AID 651821, 2012;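 active means inhibition above the plate cutoff, the mean of all test compounds on that plate plus 3 SD, cut at about 35% in these data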;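 further: higher means more dye released from RNA so lower well fluorescence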
ABHD5-PLIN5 inh – ABHD5-PLIN5 interaction inhibitors, primary screen, cell lysate, split luciferase complementation, luminescence. Perilipin-5 (Homo sapiens) + 1-acylglycerol-3-phosphate O-acyltransferase ABHD5 (Homo …. hit rate 0.78% among 360,000. Split G. princeps luciferase complementation, 4 h. inhibition, % at 4 µM;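 active means inhibition above the mean inhibition across every tested compound plus 3 SD, cut at about 22% in these data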
TLR4 MyD88 comp – inhibitors of TLR4-MyD88 association in cells, primary screen, cell-based, HeLa CL3-4, BLA complementation, FRET ratio | HeLa CL3-4 TLR4/MyD88 BLA complementation | inhibition, % at 8.4 µM | hit rate 0.18% among 200,000; in the data active means inhibition above about 25%
PRMT1 confirm – PRMT1 methyltransferase inhibitors, confirmation, biochemical, fluorescence polarization, triplicate | shares compounds with PRMT1 inh | recombinant His-PRMT1, activity-based probe fluorescence polarization | inhibition, % at 2.79 µM | hit rate 42% among 3,300 | AID 687036, 2013;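 active means mean inhibition across replicates above the hit cutoff derived for the earlier primary screen, cut at about 22% in these data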
Of the large screens only hits and unclear results are named; the others gave an inactive call (follow-up assays come after a bar, where shown); ! = a repeat was not active. Hits are enriched below; roughly 3.3% of the tested compounds scored in any of these assays.

Cc1c(C(c2cc(O)ccc2O)c2c(C)n(C)n(-c3ccccc3)c2=O)c(=O)n(-c2ccccc2)n1C	PRMT1 inh 33 (no result: TLR4 MyD88 comp) | PRMT1 confirm inactive
CCCc1nc2sc3ccccc3c(=O)c2c(=O)n1Cc1ccccc1	none (no result: TLR4 MyD88 comp)
CSc1ccc(C(=S)N2CCN(Cc3ccccc3)CC2)cc1	PRMT1 inh 32 | PRMT1 confirm 38
NC(=O)c1sc2nc3c(c(-c4ccco4)c2c1N)CCCC3	none (no result: TLR4 MyD88 comp)
CCN1CCN(C(=S)c2ccc(SC)cc2)CC1	PRMT1 inh 32 | PRMT1 confirm inactive
CC(=O)c1cccc(-n2c(CCC(=O)O)ccc2-c2cccs2)c1	PRMT1 inh 68 | PRMT1 confirm inactive
COc1ccc(S(=O)(=O)N2CCC(C(=O)NC3CC3)CC2)cc1	none (no result: TLR4 MyD88 comp)
C/C(CCc1oc2ccc(Cl)cc2c1-c1ccc(C)o1)=N\O	PRMT1 inh 32.6 | PRMT1 confirm inactive
COc1ccc(/C=C2\SC(=S)N(CCC(=O)Nc3cccc(C(=O)O)c3)C2=O)cc1	none (no result: TLR4 MyD88 comp)
CCn1c(CNC(=O)c2ccc(OC)cc2)nnc1SCC(=O)c1ccccc1	none
COc1ccc(CC(=O)n2[nH]c(=O)ccc2=O)cc1OC	PRMT1 inh 75 (no result: TLR9-MyD88 block, TLR4 MyD88 comp) | PRMT1 confirm 96
Cn1c(=O)[nH]c(=O)c2c1nc(SCC(=O)O)n2CCc1ccccc1	PRMT1 inh 26 | PRMT1 confirm inactive
CC(=O)Nc1ccc(-c2csc(NNC(=O)c3ccccc3)n2)cc1	PRMT1 inh 26 | PRMT1 confirm inactive
O=C(CSc1nccn(-c2cccc(F)c2)c1=O)Nc1ccc(Cl)cc1F	PRMT1 inh 75 (no result: TLR4 MyD88 comp) | PRMT1 confirm 69
CC1(C(=O)NS(=O)(=O)c2ccccc2)CCN1C(=O)C1(c2ccc(Cl)cc2)CC1 (stereo not given)	none (no result: TLR9-MyD88 block, TLR4 MyD88 comp)
O=C(CC1(CC(=O)N2CCOCC2)CCCC1)Nc1ccc(F)cc1	none (no result: TLR4 MyD88 comp)
CC[C@@H]1C=C(C(=O)O)[C@H](c2ccc(C#N)cc2)N1S(=O)(=O)c1ccc(C)cc1	none (no result: TLR4 MyD88 comp)
C=CCc1c(O)nc(SCC(=O)c2ccccc2)[nH]c1=O	PRMT1 inh 46 | PRMT1 confirm 57
O=C1c2ccccc2C(=O)N1SC1CCCCC1	PRMT1 inh 63.4 | PRMT1 confirm 73.5
N#Cc1c(Cc2cccc3ccccc23)nn(CCO)c1N	none (no result: TLR4 MyD88 comp)
COc1cccc(/C=C2\CCc3ccccc3C2=O)c1	none (no result: TLR4 MyD88 comp)
Cc1ccc(-n2c(C)cc(/C=C3\SC(=O)NC3=O)c2C)cc1	none (no result: TLR4 MyD88 comp)
CCc1ccccc1NC(=O)CNC(=O)CSC(=S)N1CCCC1	none (no result: TLR4 MyD88 comp)
COC(=O)c1sccc1N(C)S(C)(=O)=O	none
O=C(CCN1CCOCC1)c1ccc(N2CCCCC2)cc1	PRMT1 inh 28 (no result: TLR4 MyD88 comp) | PRMT1 confirm inactive
CCC(=O)N(C)/C=C1\Sc2ccccc2C1=O	PRMT1 inh 56 | PRMT1 confirm 45
COc1ccc(N2CCN(CCC(=O)c3ccc4ccccc4c3)CC2)cc1	PRMT1 inh 44 (no result: TLR4 MyD88 comp) | PRMT1 confirm 28
COc1ccc(C(=O)C(O)C(c2ccc(C)cc2)N2CCOCC2)cc1OC (stereo not given)	none (no result: TLR4 MyD88 comp)
CC1=NN(c2ccc(C(=O)O)cc2)C(=O)/C1=C/c1ccc(-c2ccccc2F)o1	none (no result: PRMT1 inh, rCAG binder, TLR4 MyD88 comp)
CC(C)OC(=O)c1ccc2nc3ccccc3nc2c1	none (no result: TLR4 MyD88 comp)
O=c1[nH]c2cc3c(cc2cc1CN(Cc1cccnc1)Cc1nnnn1Cc1ccco1)OCCO3	PRMT1 inh 35 | PRMT1 confirm 27
c1ccc(-c2nn3c(C4CCCCC4)nnc3s2)nc1	none
CCC12OC(=N)C(C#N)(C1C)C(C#N)(C#N)C(c1ccccc1)O2 (stereo not given)	PRMT1 inh 28.4 | PRMT1 confirm 30.2
COc1cccc(C(=O)OCC(=O)NCCCc2ccccc2)c1	none (no result: TLR4 MyD88 comp)
CCc1ccccc1NC(=O)CNC(=O)c1ccccc1OCc1c(C)noc1C	none (no result: TLR4 MyD88 comp)
CN(C)C(=O)CCc1nc2sc3c(c2c(=O)[nH]1)CCCC3	none
CC(C)OC(=O)c1ccc(NCc2cc(O)ccc2O)cc1	PRMT1 inh 36 (no result: TLR4 MyD88 comp) | PRMT1 confirm 30
CCOC(=O)c1sc(N2C(=O)C(O)=C(C(=O)c3ccc(C)o3)C2c2ccc(OC)c(OC)c2)nc1C (stereo not given)	none (no result: TLR4 MyD88 comp)
Cc1ccc2[nH]c(=O)c(CN(Cc3ccc4c(c3)OCO4)Cc3nnnn3Cc3ccco3)cc2c1	none
O=C(Nc1cc(S(=O)(=O)N2CCOCC2)ccc1N1CCCC1)c1ccc2c(c1)S(=O)(=O)c1ccccc1C2=O	none
COc1ccc(/C=C2\Oc3cc(OCC(=O)N4CCC[C@H]4CO)ccc3C2=O)c(OC)c1	none (no result: PRMT1 inh, rCAG binder, TLR4 MyD88 comp)
COc1ccc(C2c3cc(OC)c(OC)cc3CCN2C2CC(=O)N(c3ccccc3)C2=O)cc1OC (stereo not given)	PRMT1 inh 42 | PRMT1 confirm inactive
Cc1ccc(/C=C2\CC(C)CC3=C2NC(=S)NC3c2ccc(C)cc2)cc1 (stereo not given)	PRMT1 inh 38 (no result: TLR4 MyD88 comp) | PRMT1 confirm 30
O=C(Nc1cccc(C(=O)O)c1)/C(=C\c1ccco1)NC(=O)c1ccccc1Cl	PRMT1 inh 30 (no result: TLR4 MyD88 comp) | PRMT1 confirm inactive
O=C1CC(NC23CC4CC(CC(C4)C2)C3)C(=O)N1c1ccc2c(c1)OCO2 (stereo not given)	PRMT1 inh 65 | PRMT1 confirm inactive
COc1cc(NC(=O)CCc2c(C)noc2C)c(Cl)cc1C(=O)O	none (no result: TLR4 MyD88 comp)
COc1cc(C)c(S(=O)(=O)NOCc2ccccc2)c(C)c1C	none (no result: TLR4 MyD88 comp)
O=C1NC2c3c(I)sc(I)c3C(=O)C2O1 (stereo not given)	PRMT1 inh 47.2 (no result: TLR4 MyD88 comp) | PRMT1 confirm inactive
COc1cc2c(cc1[N+](=O)[O-])-c1ccccc1C2	none (no result: TLR4 MyD88 comp)
CCOC(=O)c1ccc(N2C(=O)CC(N3CCC(O)(c4ccc(Cl)cc4)CC3)C2=O)cc1 (stereo not given)	PRMT1 inh 50 | PRMT1 confirm inactive
O=C(CCSc1ccccn1)c1ccccc1	PRMT1 inh 52 | PRMT1 confirm 24
COc1ccc(CCN(C)C2CC(=O)N(c3ccccc3)C2=O)cc1OC (stereo not given)	PRMT1 inh 46 (no result: TLR4 MyD88 comp) | PRMT1 confirm inactive
CN(C(=O)CNC(=O)c1ccccc1OCC(=O)Nc1ccc(Br)cc1)c1ccccc1	none (no result: NOD2 RIPK2 PPI, TLR9-MyD88 block, ABHD5-PLIN5 inh, TLR4 MyD88 comp)
COc1ccccc1NS(=O)(=O)c1cc(N2Cc3ccccc3C2=N)ccc1N1CCOCC1	PRMT1 inh 27 | PRMT1 confirm inactive
